The source of these data is PubChem BioAssay (NCATS).

Results filed as inconclusive are left out. Active and inactive are the calls of the source. Unless noted, calls follow the shape of the dose curve; as a rule, active = well fitted cell-killing curve with a large enough effect; inconclusive = small, poorly fitted or top-dose-only effect, or effect the other way; inactive = no such curve, though single readings can be large or run the other way.

The nature of experiment [1]: Quantitative High-Throughput drug screen in 47 multiple myeloma cell lines against the NCATS MIPE library collection: PE2_PLB cell viability assay (AID 1919869). Also: nearly all actives have a fitted effect of over 35% in size. Also: potency is read from the fitted curve at half-maximal effect. The essentials:
(§1)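 ATP-based CellTiter-Glo luminescence after 48 h drug exposure (37 °C, 5% CO2) of 500 myeloma cells per well. DMSO-only wells set 100% viability, media-only wells 0%; MIPE 4.0 library added by pin tool.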

Experiment [2] in a line: Quantitative High-Throughput drug screen in 47 multiple myeloma cell lines against the NCATS MIPE library collection: PCM6_Riken cell viability assay (AID 1919870). Also: nearly all actives have a fitted effect of over 30% in size. Also: potency is read from the fitted curve at half-maximal effect. The essentials:
as §1

A short description of experiment [3]: Quantitative High-Throughput drug screen in 47 multiple myeloma cell lines against the NCATS MIPE library collection: RPMI8226_ATCC cell viability assay (AID 1919871). Also: nearly all actives have a fitted effect of over 30% in size. Also: potency is read from the fitted curve at half-maximal effect. The essentials: as §1
Experiment [4] in a line: Quantitative High-Throughput drug screen in 47 multiple myeloma cell lines against the NCATS MIPE library collection: OPM2_DSMZ cell viability assay (AID 1919872). Also: nearly all actives have a fitted effect of over 30% in size. Also: potency is read from the fitted curve at half-maximal effect. In outline:
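Viability readout: CellTiter-Glo luminescence following 5 min room-temperature incubation with reagent. Prior exposure: 48 h, 37C, humidified 5% CO2, 500 cells per well.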

The nature of experiment [5]: Quantitative High-Throughput drug screen in 47 multiple myeloma cell lines against the NCATS MIPE library collection: KMS11_JCRBsus cell viability assay (AID 1919873). Also: nearly all actives have a fitted effect of over 50% in size. Also: potency is read from the fitted curve at half-maximal effect. The essentials:
as §1

The nature of experiment [6]: Quantitative High-Throughput drug screen in 47 multiple myeloma cell lines against the NCATS MIPE library collection: KMS28BM_JCRB cell viability assay (AID 1919874). Also: nearly all actives have a fitted effect of over 35% in size. Also: potency is read from the fitted curve at half-maximal effect. In outline:
as §1

Experiment [7] is described as follows: qHTS drug screen for cell cycle checkpoint inhibitors in PARPi-resistant BRCA-mutant ovarian cancer cell lines. (AID 1963452; calls by dose curve). The note with it: PEO1/OlaR viability, CellTiter-Glo luminescence, 96 h, stronger effect = lower value. The essentials:
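PEO1, PEO4 and PEO1/OlaR ovarian cancer cells, 600 per well, exposed 96 h at 37C to a dilution series. Viability read by CellTiter-Glo luminescence, normalized to DMSO and empty wells; activity summarized as Z-AUC.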
(In qHTS, concentration-response curves come from the screen itself.)

The mark [8] stands for this setting: measured here: PEO1 parental Z-AUC.

`O=c1[nH]nc(Sc2ncc([N+](=O)[O-])s2)n1-c1ccc2c(c1)OCCO2`: the Potency in experiment [1] is 743 nM (active); in experiment [2] it was 1480 nM (active); in experiment [3] it was 3720 nM (active); in experiment [4] it was 8330 nM (active); in experiment [5], 2960 nM (active); in experiment [6] it was 2960 nM (active). For the same compound, the Z-AUC in experiment [7] was 0.0772 (inactive); in experiment [7] (setting [8]), 0.187; in experiment [7] (measured here: PEO4 Z-AUC), -0.291.

`O=C(O)Cn1nnc(-c2cc(N3CCC(Oc4cc(F)ccc4Br)CC3)no2)n1`: the Potency result in experiment [1], in experiment [2], in experiment [3], in experiment [4], in experiment [5] and in experiment [6] was “inactive” each time. In addition, the Z-AUC is -0.81 (inactive) in experiment [7], -0.799 in experiment [7] (setting [8]) and -1.41 in experiment [7] (measured here: PEO4 Z-AUC).

In the case of `CN(C1CCc2c(c3ccccc3n2CC(=O)O)C1)S(=O)(=O)c1ccc(F)cc1` (stereo not drawn), the Potency result in experiment [1], in experiment [3] and in experiment [4] was “inactive” throughout. In addition, the Potency in experiment [2] is 3720 nM (active).

In the case of `CCCCOc1c(C(=O)c2c(F)cc(C)cc2F)cnc2n[nH]cc12`, the Potency is 3720 nM (active) in experiment [1]; 2640 nM (active) in experiment [2]; 5900 nM (active) in experiment [3]; 7430 nM (active) in experiment [4]; 2640 nM (active) in experiment [5]; 2960 nM (active) in experiment [6]. In addition, the Z-AUC was 0.41 (inactive) in experiment [7], 0.585 in experiment [7] (setting [8]) and -0.136 in experiment [7] (measured here: PEO4 Z-AUC).

In the case of `CCC[C@H](NC(=O)C(C#N)=Cc1cccc(Br)n1)c1ccccc1`, the Potency is 2090 nM (active) in experiment [1]; 1050 nM (active) in experiment [2]; 2960 nM (active) in experiment [3]; 5260 nM (active) in experiment [4]; 2960 nM (active) in experiment [5]; 2640 nM (active) in experiment [6].

`CCCCCCCCCC(=O)N[C@@H](Cc1c[nH]c2ccccc12)C(=O)N[C@H](CC(N)=O)C(=O)N[C@@H](CC(=O)O)C(=O)N[C@@H]1C(=O)NCC(=O)N[C@@H](CCCN)C(=O)N[C@@H](CC(=O)O)C(=O)N[C@H](C)C(=O)N[C@@H](CC(=O)O)C(=O)NCC(=O)N[C@H](CO)C(=O)N[C@@H]([C@@H](C)CC(=O)O)C(=O)N[C@@H](CC(=O)c2ccccc2N)C(=O)O[C@@H]1C`: the Potency result in experiment [1], in experiment [2], in experiment [3], in experiment [4], in experiment [5] and in experiment [6] was “inactive” in each case. For the same compound, the Z-AUC in experiment [7] is -0.7 (inactive); in experiment [7] (setting [8]), -0.476; in experiment [7] (measured here: PEO4 Z-AUC) it was -0.85.

As to `CC1=C(CO)C(=O)O[C@@H]([C@@H](C)[C@H]2CC[C@H]3[C@@H]4C[C@H]5O[C@]56[C@@H](O)C=CC(=O)[C@]6(C)[C@@H]4CC[C@]23C)C1`, the Potency is 166 nM (active) in experiment [1]; 166 nM (active) in experiment [2]; 187 nM (active) in experiment [3]; 296 nM (active) in experiment [4]; 93.5 nM (active) in experiment [5].

For `COCCOc1ccc2c(c1)ncn2-c1ccc2cccc(N3CCC(N)CC3)c2n1`, the Potency in experiment [1] is 372 nM (active); in experiment [2], 1050 nM (active); in experiment [3], 26400 nM (active); in experiment [4] it was 1870 nM (active); in experiment [5], 5260 nM (active); in experiment [6], 16600 nM (active). In addition, the Z-AUC is 0.074 (inactive) in experiment [7], 0.935 in experiment [7] (setting [8]) and 0.806 in experiment [7] (measured here: PEO4 Z-AUC).

In the case of `Nc1ccccc1NC(=O)c1ccc(CNC(=O)OCc2cccnc2)cc1`, the Potency in experiment [1] was 1660 nM (active); in experiment [2] it was 1660 nM (active); in experiment [3], 3320 nM (active); in experiment [4], 2090 nM (active); in experiment [5], 1870 nM (active); in experiment [6], 1050 nM (active). In addition, the Z-AUC in experiment [7] is -0.769 (inactive); in experiment [7] (setting [8]), -1.32; in experiment [7] (measured here: PEO4 Z-AUC), -1.54.

Consider `CC(C)(C)OC(=O)Nc1ccc(-c2cc(C(=O)NCCCCCCC(=O)NO)no2)cc1`, for which the Potency in experiment [1] is 2640 nM (active); in experiment [2] it was 1870 nM (active); in experiment [3] it was 3320 nM (active); in experiment [4], 2640 nM (active); in experiment [5] it was 1480 nM (active); in experiment [6], 1050 nM (active). Besides, the Z-AUC in experiment [7] is -0.0304 (inactive); in experiment [7] (setting [8]), 0.0473; in experiment [7] (measured here: PEO4 Z-AUC), 0.196.

On to `CCCCc1nc2cc(C=CC(=O)NO)ccc2n1CCN(CC)CC`, for which the Potency was 1660 nM (active) in experiment [1]; 13.2 nM (active) in experiment [2]; 1320 nM (active) in experiment [3]; 833 nM (active) in experiment [4]; 372 nM (active) in experiment [5]; 187 nM (active) in experiment [6].

For `C1=CCOCc2cc(ccc2OCCN2CCCC2)Nc2nccc(n2)-c2cccc(c2)OCC1`, the Potency is 1660 nM (active) in experiment [1]; 935 nM (active) in experiment [2]; 5900 nM (active) in experiment [3]; 7430 nM (active) in experiment [4]; 1320 nM (active) in experiment [5]; 2350 nM (active) in experiment [6].

Turning to `CC1(C)OC2=C(C(=O)c3ccccc3C2=O)[C@H](NCc2ccccc2)[C@H]1O`, the Potency is 3320 nM (active) in experiment [1]; 2350 nM (active) in experiment [2]; 8330 nM (active) in experiment [3]; 8330 nM (active) in experiment [4]; 3720 nM (active) in experiment [5]; 2960 nM (active) in experiment [6].

Take `Nc1ccccc1NC(=O)c1ccc(CNc2nccc(-c3cccnc3)n2)cc1`: the Potency was 1320 nM (active) in experiment [1]; 2350 nM (active) in experiment [2]; 2640 nM (active) in experiment [3]; 2640 nM (active) in experiment [4]; 662 nM (active) in experiment [5]; 833 nM (active) in experiment [6]. The Z-AUC is -0.45 (inactive) in experiment [7], -0.821 in experiment [7] (setting [8]) and -0.657 in experiment [7] (measured here: PEO4 Z-AUC).

Consider `COc1ccc(-n2nc(C(N)=O)c3c2C(=O)N(c2ccc(N4CCCCC4=O)cc2)CC3)cc1`, for which the Potency result in experiment [1], in experiment [2], in experiment [3], in experiment [4], in experiment [5] and in experiment [6] was “inactive” in each case. Besides, the Z-AUC in experiment [7] is 1.05 (inactive); in experiment [7] (setting [8]) it was 0.968; in experiment [7] (measured here: PEO4 Z-AUC), 0.601.

For the compound `COc1cccc2c(NCc3ccccc3)nc(-n3c(N)nc4ccccc43)nc12`, the Potency in experiment [1] is 5260 nM (active); in experiment [2], 2350 nM (active); in experiment [3] it was 8330 nM (active); in experiment [4], 8330 nM (active); in experiment [5], 2640 nM (active); in experiment [6] it was 2960 nM (active).

Regarding `c1nc2nc(Nc3ccc(N4CCOCC4)cc3)nc(NC3CCCCC3)c2[nH]1`, the Potency was 3720 nM (active) in experiment [1]; 5900 nM (active) in experiment [2]; 11800 nM (active) in experiment [3]; 11800 nM (active) in experiment [4]; 5260 nM (active) in experiment [5].

Regarding `Cc1nc(Nc2n[nH]c3c2CN(C(=O)N[C@H](CN(C)C)c2ccccc2)C3(C)C)c2sccc2n1`, the Potency in experiment [1] was 833 nM (active); in experiment [2], 1870 nM (active); in experiment [3], 1320 nM (active); in experiment [4] it was 3720 nM (active); in experiment [5], 37.2 nM (active); in experiment [6] it was 37.2 nM (active). The Z-AUC in experiment [7] is -0.766 (inactive); in experiment [7] (setting [8]) it was -0.524; in experiment [7] (measured here: PEO4 Z-AUC), -1.06.

Turning to `O=C(c1ccc(Nc2nccc(-c3cc4ccccc4s3)n2)cc1)N1CCC(N2CCCC2)CC1`, the Potency was 7430 nM (active) in experiment [1]; 1870 nM (active) in experiment [2]; 20900 nM (active) in experiment [3]; 20900 nM (active) in experiment [4]; 5900 nM (active) in experiment [5]; 9350 nM (active) in experiment [6]. Also, the values for the Z-AUC in experiment [7], in experiment [7] (setting [8]) and in experiment [7] (measured here: PEO4 Z-AUC) were 0.507 (inactive), 0.645 and 0.0416, respectively.
